Screening results (PubChem)
SW480 rereplic = induces DNA re-replication in SW480 colon adenocarcinoma cells | Potency, µM (titrated, usually from 46.1 µM), hits mostly activators | SW480 DNA re-replication, Hoechst DNA content imaging, 48 h | hit rate 1.8% among 340,000; note: nearly all actives have a fitted effect of over 55% in size
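DNA re-replication was detected as more nuclei of elevated Hoechst intensity after 48 hr exposure to compound (23 nL pinned per well of 250 cells).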
BCR signal inh = blocks chronic active B-cell receptor signaling; ABC-DLBCL IkBa-CBG/CBR reporter, luminescence ratio, 4 h; Potency, µM (titrated, usually from 46.1 µM), most hits filed as inhibitors; hit rate 0.05% among 340,000; AID 493014; active = well fitted inhibition curve with a large enough effect in the signal ratio, with a control signal flat, not every such curve was filed as active; inconclusive = small, poorly fitted or top-dose-only effect, or effect the other way, or a change in a side signal; the % refers to the signal ratio
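Doxycycline induced both beetle luciferases in TMD8 lymphoma cells; IKK-driven degradation limits the IkappaBalpha-fused green signal, while red luminescence normalises for cell number and nonspecific effects. Compounds tested up to 46 uM, 4 hrs.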
RORgamma inh = inhibitors of mouse ROR gamma transcriptional activity; P51450; Drosophila S2 Gal4-RORgamma UAS-luciferase reporter, 20 h; Potency, µM (titrated, usually from 53.6 µM), hits mostly inhibitors; hit rate 5.4% among 310,000; AID 2551; note: nearly all actives have a fitted effect of over 60% in size
Target sequence (P51450 whole entry, looked up, the tested form may be a part): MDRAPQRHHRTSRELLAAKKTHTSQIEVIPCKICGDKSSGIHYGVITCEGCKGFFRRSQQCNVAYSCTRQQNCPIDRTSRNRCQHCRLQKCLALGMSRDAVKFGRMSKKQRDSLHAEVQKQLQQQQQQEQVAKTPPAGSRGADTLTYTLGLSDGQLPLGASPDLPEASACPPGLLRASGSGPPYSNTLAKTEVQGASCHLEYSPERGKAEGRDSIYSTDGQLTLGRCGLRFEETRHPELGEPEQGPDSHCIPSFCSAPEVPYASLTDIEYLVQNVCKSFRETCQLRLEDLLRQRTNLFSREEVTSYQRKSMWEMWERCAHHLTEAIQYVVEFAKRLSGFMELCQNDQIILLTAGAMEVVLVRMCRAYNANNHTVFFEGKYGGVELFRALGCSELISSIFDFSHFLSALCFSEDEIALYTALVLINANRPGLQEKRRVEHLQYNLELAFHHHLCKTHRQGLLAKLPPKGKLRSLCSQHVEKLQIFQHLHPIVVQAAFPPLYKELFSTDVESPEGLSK
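Read-out: Photinus luciferase luminescence; inhibitors lower reporter signal. Insect Schneider cells with Gal4-ROR gamma fusion under metallothionein promoter, UAS reporter; 700 uM final copper sulfate induction, 20 hr, ambient temperature.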
MCF10A rereplic = DNA re-replication induction in MCF 10a cells; MCF 10A DNA re-replication, Hoechst nuclear intensity, 48 h; Potency, µM (series often up to 46.1 µM), hits mostly activators; hit rate 2.9% among 350,000; AID 624296; note: nearly all actives have a fitted effect of over 50% in size
VP16 counter = inhibits Gal4-VP16 luciferase reporter, ROR gamma counter-screen | Drosophila S2 Gal4-VP16 UAS-luciferase, luminescence, 20 h | Potency, µM (doses to about 53.6 µM), actives largely listed as inhibitors | hit rate 3.5% among 310,000;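 note: Gal4-VP16 expression switched on by copper sulfate through the metallothionein promoter; nearly all actives have a fitted effect of over 50% in size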
Giardia kill = kills Giardia lamblia | Giardia lamblia trophozoite viability | activity change, % at 7.66 µM, hits read low | hit rate 0.15% among 340,000 | AID 540267; in the data active = activity change below about -80%; inconclusive = between about -30% and that limit;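 note: parasites exposed to compound for two days anaerobically before the ATP read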
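Media and compound were dispensed first, then trophozoites at 100 cells/well; plates sat 48 hrs at 37 deg C without oxygen before ATP luminescence reagent was added and read after 15-30 min at room temperature.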
Of the large screens only hits and unclear results are named; the others gave an inactive call. This is a sample that favours compounds with a hit; in the whole collection about 8.3% have one here. Unless noted, calls come from the whole dose curve; as a rule, active = well fitted curve in the direction sought with a large enough effect; inconclusive = small, poorly fitted or top-dose-only effect, or another doubt; inactive = no such curve, though single readings can be large; an effect the other way counts as inactive or inconclusive.

CCSc1nnc(NC(=O)CSc2nccn2-c2cccc(C)c2C)s1	RORgamma inh 10µM, VP16 counter inconclusive
CCc1cc(-c2[nH]ncc2-c2ccc3c(c2)OCO3)c(O)cc1O	BCR signal inh inconclusive
COc1ccc(CCn2c(=S)[nH]c(=O)c3[nH]cnc32)cc1OC	none (no result: SW480 rereplic, BCR signal inh, RORgamma inh, MCF10A rereplic, VP16 counter)
c1ccc(CN2CCN(C(c3ccccc3)c3ccccc3)CC2)cc1	MCF10A rereplic 20.6µM
COc1cc(SC)ccc1C(=O)Nc1ccccc1	SW480 rereplic inconclusive, BCR signal inh inconclusive
CCOC(=O)/C(C#N)=C1\Nc2ccccc2N=C1N(CC(C)C)CC(C)C	BCR signal inh inconclusive
COc1ccc(NC(C)C(=O)N/N=C/c2c(O)ccc3ccccc23)cc1 (centres undefined)	SW480 rereplic 3.66µM, RORgamma inh 1.58µM, MCF10A rereplic inconclusive, VP16 counter 3.55µM
Cc1ccc(C(=O)N/C(=C\c2ccc(-c3cc(Cl)ccc3Cl)o2)C(=O)NCc2cccnc2)cc1	BCR signal inh inconclusive, RORgamma inh inconclusive
CC(=O)Nc1cccc(C(=O)/C=C/c2ccc(C)cc2)c1	SW480 rereplic inconclusive, BCR signal inh inconclusive, RORgamma inh 12.6µM, MCF10A rereplic 20.6µM, VP16 counter inconclusive
COc1ccc(/C(C)=N/NC(=O)c2ccccc2OCc2ccccc2)c(OC)c1	BCR signal inh inconclusive
COc1ccc([C@H]2CC(=O)C=C(c3cccc(OC)c3OC)C2)cc1OC	BCR signal inh inconclusive (no result: RORgamma inh, VP16 counter)
CCCCCCn1c(O)c(/C=C2\C=NN=C2c2ccccc2)sc1=S	SW480 rereplic inconclusive, MCF10A rereplic inconclusive
Cc1ccc(NC(=O)CC2S/C(=N/N=C/C=C/c3ccccc3)NC2=O)cc1Cl (centres undefined)	RORgamma inh 3.98µM, VP16 counter 3.98µM
c1ccc(-c2nc(NCC3CCCO3)c3ccccc3n2)nc1 (centres undefined)	SW480 rereplic inconclusive, RORgamma inh 1.58µM, MCF10A rereplic inconclusive, VP16 counter 7.08µM
O=C(NC(=S)Nc1ccc(N2CCCCC2)cc1)c1cccs1	SW480 rereplic inconclusive, BCR signal inh inconclusive, RORgamma inh 3.16µM, MCF10A rereplic inconclusive, VP16 counter 5.01µM
O=C(Nc1nc2c(F)cc(F)cc2s1)c1ccc([N+](=O)[O-])o1	SW480 rereplic 9.2µM, BCR signal inh inconclusive, MCF10A rereplic 11.6µM, VP16 counter inconclusive, Giardia kill -86.2
Cc1onc(-c2ccccc2Cl)c1C(=O)c1ccccc1	none
CCCCCCCNC(=O)C1(CC2CC(c3cccc(Br)c3)=NO2)CCNCC1 (centres undefined)	MCF10A rereplic inconclusive
CCOC(=O)c1ccc(-c2c(-c3cc(OC)c(OC)c(OC)c3)noc2C)cc1F	SW480 rereplic 2.9µM, BCR signal inh inconclusive, MCF10A rereplic 1.5µM
Cc1ccc(NC(=O)CCNS(=O)(=O)c2cc(Br)cnc2N)cc1Cl	MCF10A rereplic 18µM
C[C@H](NC(=O)c1nc[nH]c1C(=O)N[C@@H](C)C(=O)OC(C)(C)C)C(=O)OCc1ccccc1	RORgamma inh inconclusive, MCF10A rereplic inconclusive, VP16 counter inconclusive
COc1ccc(NC(=S)Nc2ccccc2F)c(OC)c1	BCR signal inh inconclusive, RORgamma inh 11.2µM, MCF10A rereplic inconclusive
Cc1ccc(S(=O)(=O)Nc2ccc(O)c3cccnc23)cc1	SW480 rereplic 23µM, BCR signal inh inconclusive, RORgamma inh 10µM, MCF10A rereplic inconclusive, VP16 counter inconclusive
CCC[C@@H](CN1CCC[C@H]1CN1C(N)=NC[C@@H]1Cc1ccccc1)N1C[C@@H]([C@H](C)CC)N(CCCC2CCCC2)C1=N	SW480 rereplic inconclusive, MCF10A rereplic 18µM (no result: RORgamma inh, VP16 counter)
Cc1c(C(=O)c2ccc(Cl)cc2[N+](=O)[O-])c2ccccn2c1CCC#N	Giardia kill -100.5
N=c1c(S(=O)(=O)c2ccccc2)cc2c(=O)n3ccccc3nc2n1CCCN1CCOCC1	SW480 rereplic inconclusive
S=c1[nH]nc(-c2cc3ccccc3o2)n1Cc1ccccc1	RORgamma inh 0.63µM, VP16 counter 1.8µM
S=C(Nc1ccc2snnc2c1)N1CCN(c2ccccn2)CC1	BCR signal inh inconclusive
COc1cc2nc(CN(C)Cc3ccc(SC)cc3)[nH]c(=O)c2cc1OC	none
O=C(c1cc(C(F)(F)F)cc(C(F)(F)F)c1)N1CCC[C@@]2(CCN(Cc3nccs3)C2)C1	none (no result: SW480 rereplic, BCR signal inh, MCF10A rereplic, Giardia kill)
COc1cc(/C=N/NC(=O)C2C3CCCCC32C)cc(Br)c1O (centres undefined)	BCR signal inh inconclusive, RORgamma inh 7.1µM, VP16 counter 5µM
CC(C)(C)OC(=O)CNC(=O)c1[nH]cnc1C(=O)Nc1ccc(Cl)cc1	RORgamma inh 4.5µM, VP16 counter 13µM
CCc1[nH]nc(C(=O)N2CCCC(CCC(=O)N3CCN(c4ccccn4)CC3)C2)c1C (centres undefined)	MCF10A rereplic inconclusive
Cc1ccc(/C=C/c2nc3ccccc3c(=O)[nH]2)cc1	SW480 rereplic inconclusive, RORgamma inh 2.5µM, MCF10A rereplic inconclusive, VP16 counter inconclusive, Giardia kill -90
Nc1c(C(=O)NCc2ccccc2)sc2nc(N3CCOCC3)c3c(c12)CCCC3	none
O=C(N/N=C/c1cc(Br)c(Br)o1)c1cc2ccccc2o1	RORgamma inh 5.01µM, MCF10A rereplic inconclusive, VP16 counter 6.31µM
C=CCn1c(=N)c(S(=O)(=O)c2ccc(C)c(C)c2)cc2c(=O)n3ccccc3nc21	SW480 rereplic inconclusive, MCF10A rereplic 23µM
COc1ccc(OC)c(NC(=O)CN(Cc2ccccc2)S(C)(=O)=O)c1	MCF10A rereplic 1µM
CC(C)(C)c1ccc(C2CC2C(=O)N/N=C\c2ccc[nH]2)cc1 (centres undefined)	SW480 rereplic inconclusive, RORgamma inh 10µM, MCF10A rereplic inconclusive, VP16 counter 6.3µM
Cc1cc2c(cc1S(=O)(=O)N1CCN(c3cccc(C(F)(F)F)c3)CC1)OCC(=O)N2	SW480 rereplic inconclusive, MCF10A rereplic 23µM
CCOc1ccc(-c2nnc(-c3cccs3)o2)cc1	BCR signal inh inconclusive, RORgamma inh 11µM, MCF10A rereplic inconclusive, VP16 counter inconclusive
CCCCNc1c(-c2ccc(SC(C)CC)c(OC)c2)nc2ccc(C)cn12 (centres undefined)	SW480 rereplic inconclusive, BCR signal inh inconclusive, MCF10A rereplic 16.4µM (no result: RORgamma inh, VP16 counter)
O=[N+]([O-])c1c(O)c(Cl)cc(Cl)c1Cl (tested in a mixture with another compound)	MCF10A rereplic inconclusive (no result: BCR signal inh, RORgamma inh, VP16 counter)
